Results from PubChem BioAssay AID1159580 (chemical genetic matrix, 2015).
Values joined by “and” are separate entries in the source; they are usually repeats but may differ in a detail not shown here. Equal values may be shown once. Hit rate of the full screen: of about 5,500 compounds, about 2,000 (36%) were called active. Roughly 18% stayed inconclusive and do not appear here. Rule as the data show it: active = normalized growth mostly below about 0.91 (no sharp cut-off); inconclusive = no clear call, values can overlap the other calls; inactive = mostly above about 0.92. The list shows a part of the results.

Experiment: chemical genetic growth profiling, strain panel (AID 1159580);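 also: tested at 20 µM; growth read once vehicle control cultures reached saturation at 30 °C; 1 = growth at the plate median or of vehicle wells; lower values mean less growth of the strain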
Settings: S. cerevisiae deletion strains, growth OD

Measured: normalized growth

COc1cc([C@@H]2c3cc4c(cc3[C@H](OC(C)=O)[C@H]3COC(=O)[C@H]23)OCO4)cc(OC)c1OC
inactive: locus YAL021C, strain ccr4, active compounds read low 0.992 | locus YAL026C, strain drs2, active compounds read low 1.01 | locus YAL030W, strain snc1, active compounds read low 0.999 | locus YBL061C, strain skt5, active compounds read low 1.01 | locus YBR009C, strain hhf1, active compounds read low 1.01 | locus YBR021W, strain FUR4, active compounds read low 0.956 | locus YBR023C, strain chs3, active compounds read low 1 | locus YBR171W, strain sec66, active compounds read low 1.02 | locus YBR229C, strain ROT2, active compounds read low 0.99 | locus YBR231C, strain swc5, active compounds read low 1 | locus YBR279W, strain paf1, active compounds read low 0.976 | locus YCL011C, strain gbp2, active compounds read low 1 | locus YCL016C, strain dcc1, active compounds read low 1.01 | locus YCL029C, strain bik1, active compounds read low 0.986 | locus YCL061C, strain MRC1, active compounds read low 1.01 | locus YCL069W, strain vba3, active compounds read low 0.999 | locus YCR088W, strain abp1, active compounds read low 1.01 | locus YDL005C, strain med2, active compounds read low 1.01 | locus YDL035C, strain GPR1, active compounds read low 1.02 | locus YDL040C, strain nat1, active compounds read low 0.996 | locus YDL074C, strain BRE1, active compounds read low 0.991 | locus YDL101C, strain DUN1, active compounds read low 0.998 | locus YDL134C, strain PPH21, active compounds read low 1.03 | locus YDL185W, strain tfp1, active compounds read low 0.983 | locus YDL192W, strain arf1, active compounds read low 1.01 | locus YDR001C, strain nth1, active compounds read low 0.999 | locus YDR069C, strain doa4, active compounds read low 1.02 | locus YDR101C, strain arx1, active compounds read low 0.996 | locus YDR137W, strain rgp1, active compounds read low 0.884 | locus YDR159W, strain sac3, active compounds read low 1.01 | locus YDR162C, strain NBP2, active compounds read low 1.02 | locus YDR195W, strain ref2 1 | locus YDR297W, strain sur2, active compounds read low 0.998 | locus YDR318W, strain mcm21, active compounds read low 0.987 | locus YDR334W, strain swr1, active compounds read low 1.01 | locus YDR335W, strain msn5, active compounds read low 0.998 | locus YDR388W, active compounds read low 0.98 | locus YDR392W, strain spt3, active compounds read low 1.01 | locus YDR502C, strain sam2, active compounds read low 0.989 | locus YEL003W, strain gim4, active compounds read low 1.01 | locus YEL037C, strain rad23, active compounds read low 1 | locus YEL061C, strain CIN8 (second series), active compounds read low 0.996 | locus YEL061C, strain CIN8, active compounds read low 1 | locus YER015W, strain faa2, active compounds read low 1.02 | locus YER016W, strain bim1, active compounds read low 1 | locus YER110C, active compounds read low 0.96 | locus YER111C, strain swi4, active compounds read low 1.01 | locus YER155C, strain BEM2 (second series), active compounds read low 1.04 | locus YER155C, strain BEM2, active compounds read low 0.983 | locus YER167W, strain BCK2, active compounds read low 0.998 | locus YFR010W, strain ubp6, active compounds read low 1 | locus YGL078C, strain dbp3, active compounds read low 0.971 | locus YGL086W, strain mad1, active compounds read low 0.997 | locus YGL167C, strain pmr1, active compounds read low 1.02 | locus YGL173C, strain kem1, active compounds read low 1.01 | locus YGL227W, strain vid30, active compounds read low 1 | locus YGL240W, strain doc1, active compounds read low 1.01 | locus YGL248W, strain PDE1, active compounds read low 0.996 | locus YGL253W, strain hxk2, active compounds read low 1.01 | locus YGR135W, strain pre9, active compounds read low 0.986 | locus YGR252W, strain gcn5, active compounds read low 0.983 | locus YHR013C, strain ard1, active compounds read low 0.988 | locus YHR027C, strain rpn1, active compounds read low 1 | locus YHR030C, strain SLT2, active compounds read low 0.996 and 0.987 | locus YHR079C, strain IRE1 (second series), active compounds read low 0.988 | locus YHR079C, strain IRE1, active compounds read low 0.98 | locus YHR094C, strain hxt1, active compounds read low 0.973 | locus YHR129C, strain ARP1, active compounds read low 1 | locus YHR142W, strain chs7, active compounds read low 0.996 | locus YHR200W, strain rpn10, active compounds read low 0.988 | locus YIL066C, strain RNR3, active compounds read low 1.01 | locus YIL073C, strain SPO22, active compounds read low 0.98 | locus YIL125W, strain kgd1, active compounds read low 0.987 | locus YIR030C, strain dcg1, active compounds read low 0.974 | locus YJL092W, strain hpr5, active compounds read low 1.01 | locus YJL095W, strain BCK1 (second series), active compounds read low 1 | locus YJL095W, strain BCK1, active compounds read low 1.01 and 1.04 | locus YJL115W, strain asf1, active compounds read low 1.01 | locus YJL129C, strain trk1, active compounds read low 1 | locus YJL134W, strain LCB3, active compounds read low 0.993 | locus YJL154C, strain vps35, active compounds read low 1.01 | locus YJL164C, strain tpk1, active compounds read low 1.01 | locus YJL166W, strain qcr8, active compounds read low 0.995 | locus YJL168C, strain set2, active compounds read low 0.977 | locus YJL187C, strain SWE1 (second series), active compounds read low 1 | locus YJL187C, strain SWE1, active compounds read low 0.99 | locus YJR043C, strain POL32, active compounds read low 1.03
